# FadD28 binding – inhibitors of FadD28 bisubstrate probe binding, primary screen, biochemical, fluorescence polarization, single point; inhibition, % at 12.5 µM; AID 588549, 2011; Mycobacterium tuberculosis FadD28 fatty-acid-AMP ligase; 0.22% of 360,000 active; in the data active = inhibition above about 8.5%, passing the limit was not always enough
# TcdB GH inh – TcdB glycohydrolase inhibitors, primary screen, biochemical, single point, plate reader; TcdB glycohydrolase enzymatic assay; Toxin B (Clostridioides difficile), P18177; inhibition, % at 9.99 µM; 0.24% of 350,000 active; in the data active = inhibition above about 10%
# Yp Topo-I inh – Yersinia pestis topoisomerase I inhibitors, primary screen, biochemical, cleavage product accumulation, plate reader, single point | DNA topoisomerase I (Yersinia pestis CO92) | activity, % at 10 µM | Y. pestis Topo-I cleavage product accumulation | 0.064% of 360,000 active; in the data active = activity above about 50%, passing the limit was not always enough
# Mtb BioA inh – M. tuberculosis BioA enzyme inhibitors, primary screen, biochemical, plate reader, single point, HTS; inhibition, % at 9.99 µM; AID 602481, 2012; 7,8-diaminopelargonic acid synthase BioA (Mycobacterium tuberculosis); 0.096% of 360,000 active; purified M. tuberculosis BioA enzyme; in the data active = inhibition above about 40%
# * = called active by the depositor; . = no result given; ! = a repeat was not active. In the library only some 0.47% were active in any assay of this set; here they are far more common.
SMILES,FadD28 binding,TcdB GH inh,Yp Topo-I inh,Mtb BioA inh
CC1=NN(c2nc(-c3ccc(F)cc3)cs2)C(=O)C1,18*,.,-14,-3
N=c1n(Cc2ccccc2)c2ccccc2n1CC(O)c1ccco1 (configuration not stated),13*,.,1,-11
CCOC(=O)CSc1nc2c(c(=O)n1-c1ccc(OCC)cc1)SCC2,-4,1,-4,1
O=C(CN1C(=O)NC2(CCCc3ccccc32)C1=O)NCc1cccs1 (configuration not stated),-1,15*,2,3
Cc1nnc(SCC(=O)N(C)CC(=O)Nc2ccccc2Cl)s1,-3,3,7,2
O=C(O)c1cc(-c2ccc(/C=N/Nc3ccc(Cl)cc3)o2)ccc1Cl,15*,.,-9,27
CCN(C[C@H]1N[C@@](Cc2ccccc2)(C(=O)OC)[C@H]2C(=O)N(C)C(=O)[C@@H]12)S(=O)(=O)c1ccc(OC)cc1,-3,1,7,0
O=c1c(O)c(-c2cc(O)c(O)c(O)c2)oc2cc(O)cc(O)c12,14*,-14,-21,0
CC(C)C[C@H]1COCc2cn(nn2)CC[C@H](C)C(=O)N1,.,0,.,.
C/C(=N\NC(=O)c1ccccc1Cl)c1ccccn1,1,1,-6,-1
CCN(C[C@H]1N[C@@](Cc2ccccc2)(C(=O)OC)[C@H]2C(=O)N(Cc3ccccc3)C(=O)[C@@H]12)C(C)=O,-1,0,2,-1
Cc1cccc(NC(=O)CN2C(=O)N/C(=C/c3cc(C)n(C)c3C)C2=O)c1,0,1,-4,.
CCn1c(C)cc(/C=C2/SC(=S)NC2=O)c1C,0,0,1,.
O=C(NCc1ccccc1)c1cccc(COc2cc(Cl)ccc2Cl)c1,-1,2,-4,0
COC(=O)[C@]1(Cc2ccccc2)N[C@H](CN(C)S(=O)(=O)c2ccc(-c3ccccc3)cc2)[C@@H]2C(=O)N(C)C(=O)[C@@H]21,11*,1,23,-1
O=c1[nH]cnc2c1sc1nc(-c3ccccc3)c3c(c12)CCCC3,-4,-1,9,.
CC(C)OC(=O)c1cccc(C(=O)O)n1,-1,12*,-3,0
COc1cc(OC)c(NC(=O)c2ccc3c(SCC(=O)O)c4c(nc3c2)CCCC4)cc1Cl,-6,3,9,.
N#C/C(=C\c1cn(Cc2ccccc2F)c2ccccc12)C(=O)NCc1ccco1,-2,.,83*,.
CCCNC(=O)C[C@@H]1C[C@H]2c3cc(NS(=O)(=O)c4ccc(F)cc4)ccc3O[C@H]2[C@@H](CO)O1,.,0,.,-1
CCN1CCN(Cc2ccc(NC(=O)c3ccc(C)c(NC(=O)C(=O)c4c[nH]c5ccccc45)c3)cc2C(F)(F)F)CC1,55*!,2,-3,0
Cc1c2cc(O)c(=O)cc-2oc2cc(O)c(O)cc12,12*,-18,-17,-66
O=C(OCC(=O)c1c[nH]c2ccccc12)c1cccc(S(=O)(=O)N2CCCCCC2)c1,5,0,-4,-1
CN1C(=O)C(C)(C)c2cc(S(=O)(=O)NCC3CCC(C(=O)NC4CCCCC4)CC3)ccc21 (configuration not stated),-4,0,29,-1
C/C(=N\NC(N)=S)c1ccc2c(c1)OCCO2,-1,12*,4,.
SMILES,FadD28 binding,TcdB GH inh,Yp Topo-I inh,Mtb BioA inh
Cc1cscc1-c1nc(NCC2CC2)nc2ccsc12,1,11*,7,0
Oc1cc(O)cc(/C=C/c2ccc(O)c(O)c2)c1,3,10*,-18,-2
Cc1ccc(S(=O)(=O)Oc2cccc(/C=N/n3cnnc3)c2)cc1,-5,11*,-3,.
CCOC(=O)c1cc2ccc(OC)cc2oc1=O,-2,.,-4,-1
CC1C(=O)NN=C1c1ccc([N+](=O)[O-])cc1 (configuration not stated),0,10*,-5,.
Cc1noc(C)c1COC(=O)CCCOc1ccc(Cl)cc1Cl,-1,.,61*,-1
Cc1cccc(OCC(O)Cn2ccnc2C)c1 (configuration not stated),-1,-7,66*,0
CCN(CC)c1ccc2cc(-c3nc4ccccc4[nH]3)c(=O)oc2c1,0,.,-7,-10
O=c1[nH]nc(-c2ccc(F)cc2)cc1Cc1ccccc1,-1,10*,18,.
O=C(Nc1ccc2c(c1)[C@H]1C[C@H](CC(=O)N3CCc4ccccc4C3)O[C@H](CO)[C@H]1O2)c1cccnc1,.,-1,.,36
O=C1C(=Cc2ccco2)CCC1=Cc1ccco1,13*,-1,-7,-1
Cc1nc2ccccc2nc1OCC(=O)Nc1ccc(F)cc1,-1,12*,0,.
O=C(O)c1[nH]c2ccccc2c1C(c1c(F)cccc1Cl)c1c(C(=O)O)[nH]c2ccccc12,24*,0,-3,0
